# Compound activity deposited in PubChem BioAssay by National Center for Advancing Translational Sciences (NCATS).
# EPAC1 agonist – qHTS for Agonist of cAMP-regulated guanine nucleotide exchange factor 3 (EPAC1): primary screen; Potency, µM (top dose mostly 154 µM), for the others: at the highest dose activation, hits mostly activators; EPAC1 agonist qHTS, biochemical assay; response scale: 100% = response to 6.5 mM cAMP; 360,000 tested, 0.073% active; note: nearly all actives have a fitted effect of over 60% in size
#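 Multi-concentration qHTS readout: loss of Rap1B-bound BODIPY-GDP fluorescence driven by 100 nM EPAC1 with excess GDP (50 uM), monitored kinetically at room temperature; agonist response expressed relative to 6.5 mM cAMP.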
# RGS4 inh – Inhibitors of Regulator of G Protein Signaling (RGS) 4: qHTS | Regulator of G-protein signaling 4 (Homo sapiens), P49798 | Transcreener GDP fluorescence polarization, RGS4-accelerated GTP hydrolysis | Potency, µM (highest dose often 114 µM), for inactives: at the highest dose activity change, negative = inhibition, usual class: inhibitors | 390,000 tested, 0.039% active; note: % is set by controls: 0 for no effect and ±100 for the full control effect; nearly all actives have a fitted effect of over 75% in size
#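 MLSMR compounds (23 nl, pin-transferred) preincubated 10 min at room temperature with a 500nM (2x) first reagent, then RGS4 at 900nM (2x) plus Transcreener GDP mix added; fluorescence polarization (620/688 nm) read before and after 90 min at 30 °C.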
# BRCA1 expr up – qHTS Assay to Identify Small Molecule Activators of BRCA1 Expression; Potency, µM (doses to about 46.1 µM), inactives show at the highest dose activation, most hits filed as activators; MCF7-BRCA1-FFLuc reporter, luminescence, 48 h; response scale: scaled: vehicle 0%, 10 µM genistein 100%; 380,000 tested, 1.1% active; note: nearly all actives have a fitted effect of over 80% in size
#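 First, MCF7-BRCA1-FFLuc cells (2000/well) attach for 2 h; next, compounds are pin-added and incubated 48 h at 37 °C; finally, luciferase reagent is added and luminescence read after 15 min.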
# EPAC2 agonist – qHTS for Agonist of cAMP-regulated guanine nucleotide exchange factor 4 (EPAC2): primary screen. AID 720711, 2013. Potency, µM (doses to about 154 µM), for inactives: at the highest dose activation, hits mostly activators. EPAC2 activation, biochemical qHTS; response scale: 100% = 6.5 mM cAMP response. 360,000 tested, 0.079% active. Rap guanine nucleotide exchange factor 4 (Homo sapiens), Q8WZA2; note: nearly all actives have a fitted effect of over 50% in size
#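 In this primary screen, activation is scored as increased exchange of BODIPY-GDP from Rap1B by 100 nM EPAC2, with 50 uM GDP as competitor. Signal is normalized to the 6.5 mM cAMP agonist control.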
# EPAC1 antag – qHTS for Antagonist of cAMP-regulated guanine nucleotide exchange factor 3 (EPAC1): primary screen. Rap guanine nucleotide exchange factor 3 (Homo sapiens), O95398. EPAC1 GEF assay, Rap1b-BODIPY-GDP exchange fluorescence. Potency, µM (highest dose often 115 µM), for the others: at the highest dose activity change, negative = inhibition, hits mostly inhibitors. 360,000 tested, 0.14% active;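 note: plate controls were vehicle for no effect and positive control for full effect; nearly all actives have a fitted effect of over 50% in size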
# EPAC2 antag – qHTS for Antagonist of cAMP-regulated guanine nucleotide exchange factor 2 (EPAC2): primary screen | EPAC2 GEF exchange of Rap1B-BODIPY-GDP, fluorescence | Rap guanine nucleotide exchange factor 4 (Homo sapiens), Q8WZA2 | 360,000 tested, 0.18% active | Potency, µM (top dose mostly 114 µM), without a hit: at the highest dose activity, negative = inhibition, actives largely listed as inhibitors | AID 720708, 2013; note: % is set by controls: 0 for no effect and ±100 for the full control effect; nearly all actives have a fitted effect of over 45% in size
# * marks the source's active call; other numbers are inactive results; ? = inconclusive; . = not tested or not shown; [ ] = another dose, or the depositor's remark. Sampled rows, rich in hits. Any-hit rate of the full collection: about 1.3%. Calls come from the whole dose curve; as a rule, active = well fitted curve in the direction sought with a large enough effect; inconclusive = small, poorly fitted or top-dose-only effect, or another doubt; inactive = no such curve, though single readings can be large; an effect the other way counts as inactive or inconclusive. Potency is the fitted concentration of half-maximal effect.
SMILES,EPAC1 agonist,RGS4 inh,BRCA1 expr up,EPAC2 agonist,EPAC1 antag,EPAC2 antag
Cc1cc(C)nc(CCNC(=O)c2cc(COc3ccccc3)on2)n1,-12%,-37%,7.9µM*,-2%,-12%,3%
O=C(/C=C(\O)c1ccccc1)C(=O)NNC(=O)c1ccccc1,11%,-15%,13µM*,1%,-21%,-4%
Cc1ccccc1C(=O)N=c1sccn1C,2%,23%,?,2%,0%,-23%
O=C(c1ccc(F)cc1)c1ccc(N2CCCCC2)cc1,11%,19%,5µM*,29%,-5%,2%
COc1ccc(NC(=O)c2ccc3c(c2)C(=O)N(Cc2cccnc2)C3=O)c(OC)c1,-4%,-21%,0%,-2%,-24%,-2%
O=C(CNC(=O)c1ccc(Cl)cc1)c1ccccc1,0%,-27%,?,8%,-12%,-2%
C/C(=N\NC(=O)c1cc(O)ccc1O)c1cccc(NC(=O)c2ccc(Cl)cc2)c1,7%,-34%,85%,19%,50µM*,-3%
CC(=O)Nc1ccc(NC(=O)c2cccc(S(=O)(=O)N3CCCCCC3)c2)cc1,-1%,-3%,-23%,-6%,-8%,20%
O=C(N/N=C/c1ccccc1Cl)c1[nH]c2ccc(Br)cc2c1-c1ccccc1,112µM*,-13%,-82%,-138%,254%,-34%
Cn1c(CNc2nc3ccccc3n2C)nc2ccccc21,-1%,41%,10µM*,5%,2%,6%
CC1CCc2nc(NC(=O)Cc3cccs3)sc2C1 (configuration not stated),-4%,-4%,5.6µM*,13%,-15%,2%
CCc1ccccc1NC(=O)c1ccc2[nH]c(C)c(C)c2c1,.,-19%,8.9µM*,.,.,.
CC(=O)Nc1ccc(-c2csc(Nc3ncccn3)n2)cc1,5%,17%,3.5µM*,0%,-9%,-1%
COc1ccc2c(CC(=O)N3CCc4ccccc43)coc2c1,4%,-7%,3.5µM*,19%,-6%,-5%
O=C(O)c1ccc(/C=N/Nc2nc3ccccc3[nH]2)cc1,3%,9%,0%,-1%,-15%,-2%
CCCN(CCC)Cc1c(C(=O)OCC)nnn1-c1nonc1N,-20%,35%,5%,8%,?,-13%
CCN=c1scc(C)n1/N=C/c1ccc(O)c(O)c1O,-14%,?,-8%,-6%,45µM*,-2%
Cc1cccc(C)c1OCC(=O)N/N=C/c1cccn1C,1%,-2%,1%,1%,1%,-2%
COc1ccc(NC(C)=O)cc1S(=O)(=O)Nc1ccc(OCc2ccccc2)cc1,14%,-2%,-44%,12%,-14%,-14%
Cc1ccc(-c2nn(-c3ccccc3)cc2CO)o1,2%,-33%,3.5µM*,9%,2%,-2%
Cc1ccc(C(=O)N/N=C\c2ccccc2[N+](=O)[O-])cn1,7%,-4%[11.4 µM],4.5µM*,3%,14%,2%
O=S(=O)(NCC(c1ccco1)N1CCc2ccccc21)c1ccccc1 (configuration not stated),100µM*,-17%,-45%,15%,-2%,6%
COCCCNC(=O)c1ccc(N(C)S(C)(=O)=O)cc1,8%,6%,15%,0%,-3%,-7%
CCc1nnc(NC(=O)CSc2sc3c(O)cc(=O)[nH]c3c2C#N)s1,7%,-52%,-15%,10%,?,0%
CN(C)c1ccc(/C=C/C(=O)c2ccc3c(c2)OCO3)cc1,63µM*,30%,-2%,100µM*,89%,59%
SMILES,EPAC1 agonist,RGS4 inh,BRCA1 expr up,EPAC2 agonist,EPAC1 antag,EPAC2 antag
O=S(=O)(c1cc(Cl)ccc1Cl)N1CCN(Cc2ccc3c(c2)OCO3)CC1,11%,-30%,-6%,18%,-6%,3%
CCOc1ccc(-c2noc(-c3cccnc3)n2)cc1OC,-3%,5%,8.9µM*,4%,-17%,-5%
Cc1ccc(C(=O)Nc2ccc3c(c2)ncn3C)cc1,1%,-11%,?,-7%,-1%,6%
Cc1cccc(NS(=O)(=O)c2nnc(NC(=O)C3CCCCC3)s2)c1,-24%,7%,5%,-4%,8%,1%
Nc1nnc(SCC(=O)OCC(=O)Nc2ccc(Br)cc2)s1,-1%,23%,4%,13%,-7%,0%
O=C(O)c1cccc(S(=O)(=O)Nc2cc(Cl)ccc2Cl)c1,9%,21%,-2%,8%,-16%,-3%
O=C(Nc1ccc2oc(-c3ccccc3)nc2c1)c1cccnc1,-2%,-14%,2.8µM*,13%,3%,17%
CC(C)(C)c1cc(-c2nc(N)nc(N)n2)c(O)c(C(C)(C)C)c1,-15%,21%,-68%,-7%,?,-29%
CS(=O)(=O)N1N=C(c2ccco2)CC1c1ccccc1Cl (configuration not stated),6%,11%,-21%,8%,-7%,-15%
CCN(c1ccccc1)c1ncnc2c1cnn2-c1ccccc1,9%,0%,5µM*,17%,-11%,-3%
COCCNC(=O)C1(C)CCCN(C(=O)c2ccc3c(c2)CCO3)C1 (configuration not stated),8%,.,18%,11%,-7%,-4%
N=C1SC(c2ccccc2)C(=O)N1c1ncc(Cc2ccccc2Cl)s1 (configuration not stated),-11%,10%,-36%,-1%,71µM*,-2%
CC(C)(C)C1CCc2c(sc(NC(=O)C3CC=CCC3C(=O)O)c2C#N)C1 (configuration not stated),-15%,?,-14%,-4%,-29%,-1%
N#Cc1c(NC(=O)C2CC=CCC2C(=O)O)sc2c1CCCCCC2 (configuration not stated),11%,1%,1%,2%,79µM*,-26%
